In PubChem BioAssay (NCI):
Values joined by “and” are separate entries in the source; they are usually repeats but may differ in a detail not shown here. Identical values can stand only once. Compounds without any hit were thinned out: in the full panel of roughly 79,000, 15% have a hit. Active and inactive are the calls of the source. No stated cut-off is given here; in the data, active means growth inhibition above about 70%; inactive means the rest.

Assay: NCI Yeast Anticancer Drug Screen. Data for the cln2 rad14 strain (AID 165);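 further: 0% = growth equal to vehicle treated cultures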
Details: S. cerevisiae cln2 rad14 strain, hits give high values
Description: Growth inhibition of yeast strains with defined genetic alterations is measured as a screen for potential anti-cancer activity. Selected strains with alterations in DNA damage repair or cell cycle control were exposed to compounds and growth inhibition was measured relative to vehicle treated controls. The strain used in this assay is cln2 rad14

[1] = at 5.0 µM (retest, dose inferred, filed as 0.5)
[2] = at 50.0 µM (retest, dose inferred, filed as 5.0)

SMILES | growth inhibition [1] | growth inhibition [2] | growth inhibition (at 50.0 µM)
O=C(CBr)c1ccc(OC(=O)c2ccccc2)cc1 | 44% (inactive) | 99% (active) | -12.7% (inactive)
COc1cc(N(CCC#N)CCC#N)ccc1/C(N=Nc1ccc([N+](=O)[O-])cc1)=N/NC(=O)c1cc(Br)ccc1O | 10% (inactive) | 11% (inactive) | 55.1% (inactive)
[O-][n+]1cccc2cccc(O)c21 | -3% (inactive) | 2% (inactive) | 
Cn1ccc(=Nc2ccc(NC(=O)c3ccc(N=c4ccn(C)c5ccc([N+](=O)[O-])cc45)cc3)cc2)cc1 | 83% (active) | 96% (active) | 76.6% (active)
COc1cccc2c1C(=O)c1c(O)c3c(c(O)c1C2=O)C[C@@](O)(C(=O)CO)C[C@@H]3OC1CC(OC(C)=O)C(OC(C)=O)C(C)O1 (some centres not stated) | 41% (inactive) | 99% (active) | 88.7% (active)
CN(Cc1ccccc1)c1ccc(SC#N)cc1 | -5% (inactive) | -4% (inactive) | 24.6% (inactive)
CC(C)(C)S(=O)(=O)O.[Ag] | 99% (active) | 99% (active) | 
Cc1ccc(N2C(=O)C=CC2=O)cc1 | 92% (active) | 100% (active) | 99.5% (active)
COc1cc(N(CCC#N)CCC#N)ccc1/C(N=Nc1ccc(C(=O)O)cc1)=N/NC(=O)c1cc(Br)ccc1O | 6% (inactive) | 12% (inactive) | 34% (inactive)
Nc1cccc2c1-c1ccccc1C2=O | -1% (inactive) | -7% (inactive) | 
Cc1cc(C(=C2C=CC(=Nc3ccccc3)C=C2)c2ccc(Nc3ccccc3)cc2)ccc1N | -8% (inactive) | 69% (inactive) | 25.5% (inactive)
CC(O)C(O)C(O)C(O)C(O)C(=O)NNc1ccccc1 (configuration not stated) | 10% (inactive) | 71% (active) | 13.5% (inactive)
OC(c1cc2ccc(C(F)(F)F)cc2c2cc(C(F)(F)F)ccc12)C1CCCCN1 (configuration not stated) | 44% (inactive) | 97% (active) | 88.2% (active)
CCOC(=O)c1ccc(O)c(O)c1 |  |  | -12.2% (inactive) and 8.9% (inactive)
O=c1oc2c(O)c(O)cc3c(=O)oc4c(O)c(O)cc1c4c23 |  |  | 19% (inactive) and -8.75% (inactive)
NC(=O)N/N=C/C=C/c1ccccc1 |  |  | 7.55% (inactive) and -20.4% (inactive)
O=C(O)C(Cc1ccc(O)cc1)NS(=O)(=O)Cc1ccccc1 (configuration not stated) |  |  | 0.4% (inactive) and -22.2% (inactive)
O=C(Oc1ccc(Br)cc1)c1ccccc1 |  |  | -13.9% (inactive) and -27.1% (inactive)
Cc1ccc(C(=O)/C=C/c2ccc3c(c2)OCO3)cc1 |  |  | -8.95% (inactive) and -1.75% (inactive)
